Only some compounds are listed: those with a hit (about 2.4% of all), similar ones and a draw of the others.
D2 antagonist: HTS Assay for Allosteric Antagonists of the Human D2 Dopamine Receptor: Primary Screen for Antagonists. D(2) dopamine receptor (Homo sapiens), P14416. HEK293 TREx D2 cells, calcium flux, dopamine EC80. inhibition, % at 10 µM. 340,000 tested, 2% active. AID 485344, 2010; in the data active means inhibition above about 30%; inactive means below that, where a call was filed; further: 0% is about no effect
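Calcium flux kinetic readout in an inducible HEK293 TREx D2 line plated overnight at 30 C. After 180 s compound exposure, an EC80 dopamine challenge follows with another 180 s kinetic read to detect antagonism.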
D2 PAM-1: Beta-Arrestin HTS for Positive Allosteric Modulators of the Human D2 Dopamine Receptor: Potentiators. D(2) dopamine receptor (Homo sapiens), P14416. DiscoveRx D2 beta-arrestin cells, luminescence, 90 min; 100% = 57 uM dopamine signal. potentiation, % (concentration not given with the values). 360,000 tested, 0.23% active. AID 624464, 2012; in the data active means potentiation above about 50%; inconclusive means mostly about 30% to 49%
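PathHunter beta-arrestin assay in DiscoveRx D2 cells. Compounds were added with an EC20 of dopamine (50 nM final) for 90 min at 37 deg C. Luminescence was read 1 h after detection reagent, with 57 uM dopamine as the EC100 control.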
D2 ag-1: HTS Assay for Allosteric Agonists of the Human D2 Dopamine Receptor: Primary Screen for Agonists; D(2) dopamine receptor (Homo sapiens), P14416; activation, % at 2 µM; AID 485358, 2010; 340,000 tested, 0.53% active; HEK293 T-REx D2 cells, calcium flux agonist mode;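 active means activation over 3 SD above normal in the single-dose calcium agonist read, cut at about 30% in these data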; further: 0% is about no effect
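Calcium-flux readout, 1 cycle/sec over 180 s following compound pin transfer, in inducible HEK293 Trex D2 cells (force-coupled); dopamine controls included. Positive calcium responses during this window marked compounds as potential agonists.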
D2 PAM-2: HTS Assay for Positive Allosteric Modulators of the Human D2 Dopamine Receptor: Primary Screen for Potentiators; HEK293 T-REx D2, calcium flux, EC20 dopamine potentiation; 340,000 tested, 0.34% active; potentiation, % at 10 µM; D(2) dopamine receptor (Homo sapiens), P14416;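 active means potentiation over 3 SD above the plate norm, cut at about 30% in these data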; further: 0% is about no effect
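Tetracycline-induced HEK293 T-REx cells force-coupled to calcium signalling expressed D2; compounds were pin-added after a 10 s baseline, read kinetically 180 s, then an EC20 dopamine challenge followed with a further 180 s calcium read.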
D2 ag-2: Beta-Arrestin HTS for Positive Allosteric Modulators of the Human D2 Dopamine Receptor: Agonists | DiscoveRx PathHunter D2 beta-arrestin, luminescence, 90 min; 100% = 57 uM dopamine signal | D(2) dopamine receptor (Homo sapiens), P14416 | activation, % (concentration not given with the values) | AID 624465, 2012 | 360,000 tested, 0.084% active; in the data active means activation above about 40%; inconclusive means between about 15% and that limit
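DiscoveRx PathHunter D2 beta-arrestin cells (2,100/well) attached overnight, then compound-stimulated 90 min at 37 C in HBSS/10 mM HEPES/0.1% Tween-20 buffer; beta-galactosidase complementation read by luminescence after 1 h at ambient temperature. Dopamine 57 uM final (EC100) as control.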
D3 ag: qHTS of D3 Dopamine Receptor Agonist: D3 Dopamine Receptor B-arrestin Agonist Confirmatory Assay; AID 720506, 2013; shares compounds with D2 ag-1; 2,300 tested, 4% active; DiscoveRx D3 beta-arrestin cells, luminescence, 90 min; Potency, µM (titrated, usually from 76.9 µM), for the others: at the top dose activation, hits mostly activators;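 further: potency means the concentration at half of the fitted maximal effect; 100% = dopamine control response; nearly all actives have a fitted effect of over 70% in size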
Target sequence (P35462 whole entry, looked up): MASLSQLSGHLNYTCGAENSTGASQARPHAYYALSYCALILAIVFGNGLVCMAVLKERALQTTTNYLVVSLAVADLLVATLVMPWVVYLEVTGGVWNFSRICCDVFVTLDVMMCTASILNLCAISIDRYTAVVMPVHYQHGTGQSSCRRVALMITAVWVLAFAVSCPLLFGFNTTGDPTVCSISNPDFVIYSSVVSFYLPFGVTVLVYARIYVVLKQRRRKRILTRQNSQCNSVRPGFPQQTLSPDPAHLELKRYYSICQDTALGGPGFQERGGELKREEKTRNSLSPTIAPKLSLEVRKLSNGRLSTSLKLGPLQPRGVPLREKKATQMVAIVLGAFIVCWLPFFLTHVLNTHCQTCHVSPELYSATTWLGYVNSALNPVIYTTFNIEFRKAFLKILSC
D2 ag-3: qHTS of D3 Dopamine Receptor Agonist: D2 Dopamine Receptor B-arrestin Agonist Counterscreen | shares compounds with D2 ag-1 | DiscoveRx PathHunter D2 beta-arrestin, luminescence, 90 min; response scale: percent relative to full dopamine signal | Potency, µM (series often up to 76.9 µM), for the others: at the top dose activation, hits mostly activators | 2,300 tested, 5.9% active | AID 720507, 2013; further: potency means the concentration at half of the fitted maximal effect; % of control where 0% means no effect; nearly all actives have a fitted effect of over 70% in size
Active calls of the source: *; ? = inconclusive; / = no result given. Unless noted, the call rests on the fitted dose curve; in most records, active means well fitted activation curve with a large enough effect; inconclusive means small, poorly fitted or top-dose-only effect; inactive means flat fitted curve, though single readings scatter.

SMILES	D2 antagonist	D2 PAM-1	D2 ag-1	D2 PAM-2	D2 ag-2	D3 ag	D2 ag-3
CCN1CCN(CC(O)COc2cccc(OC)c2)CC1 (stereo unspecified)	2	-12	0	5	0	/	/
CC(=O)N1CCC(N2CCN(c3ccccc3F)CC2)CC1	71*	2	75*	-20	41*	?	?
COC(=O)CSc1nnc(CNc2ccc(F)cc2)o1	11	-5	0	3	-2	/	/
CC(=O)Nc1ccc(NC(=O)COc2cc(O)c3c(c2)OC(C)(C)CC3=O)cc1	-12	-9	3	-2	-3	/	/
Cc1ccc(Nc2c(-c3ccc(N4CCOCC4)cc3)nc3c(C)cccn23)cc1	/	/	-1	/	/	/	/
CCN(CC)CCCN=C1N[C@@H](c2ccccc2)C(C(=O)OC)=C(C)N1CC	12	-6	77*	-25	-2	-3%	-3%
CN(CC(=O)NCc1ccccc1)CC(=O)Nc1ccc(Cl)c(C(F)(F)F)c1	22	-1	2	3	7	4%	3%
CCc1cc(=O)n2c([nH]c3ccccc32)c1C#N	25	1	/	-11	-3	/	/
CCCCC(=NCCc1c(C)[nH]c2ccccc12)C1=C(O)CC(c2ccccc2)CC1=O (stereo unspecified)	0	1	0	/	4	-6%	-3%
CCN1CCc2c(sc(NC(=S)NC(=O)c3ccc(Cl)cc3)c2C(N)=O)C1	-12	-19	44*	-12	-10	-4%	-10%
COc1ccc(NC(=O)Cn2cc(C(=O)C3CCCCC3)c3ccccc32)cc1	/	/	3	5	/	/	/
CC1CCCCN1Cc1ccc(-c2nnn(CC(=O)NC3CCCCC3)n2)cc1 (stereo unspecified)	-14	-2	50*	-19	-1	-9%	-6%
CCN1C(=O)c2ccccc2S(=O)(=O)c2ccc(C(=O)NCc3ccccc3OC)cc21	/	/	-1	1	/	/	/
COCCN(Cc1ccco1)C(=O)C1CCCN(c2ncnc3c2nc2n3CCCCC2)C1 (stereo unspecified)	7	2	-3	-19	1	4%	-5%
CCOc1cc2[nH]c(=O)n(CCCCC(=O)N3CCN(c4cccc(Cl)c4)CC3)c(=O)c2cc1OCC	/	/	/	-10	/	/	/
c1ccc(N2CCN(Cc3cn4ccccc4n3)CC2)cc1	37*	-16	70*	-18	2	-9%	7%
CC(Sc1nnc(-c2cccnc2)n1N)C(=O)NCCC1=CCCCC1 (stereo unspecified)	12	-7	47*	-2	3	14%	23%
CC1(C)C2CCC(C2)C1(C)NC(=O)CNCc1cccs1 (stereo unspecified)	28	5	24	-11	12	-7%	27%
COc1ccc(C2=CC(=O)C[C@H](c3ccc(OC)c(OC)c3)C2)cn1	-11	-5	1	-3	1	2%	4%
CCCC(C)NC(=O)Cc1ccc(Br)cc1 (stereo unspecified)	-5	-13	0	26	-1	-12%	-2%
Cc1ccc(-c2csc(NC(=O)C[n+]3cc(-c4ccccc4)n4c3CCC4)n2)cc1	64*	4	77*	-21	7	7%	18%
CCC(Oc1ccccc1)C(=O)Nc1cc(-c2ccccc2OC)nn1-c1ccccc1 (stereo unspecified)	/	/	1	-8	/	/	/
O=C(CN1CCN(c2ccccn2)CC1)Nc1ccc2ccccc2c1	22	-13	28	-15	3	-2%	18%
O=C(c1ccccc1OC(F)F)N1CCN(S(=O)(=O)c2ccc3c(c2)OCCCO3)CC1	1	-4	1	5	2	-1%	5%
CC(C)N1CCN(CC2COc3ccccc3O2)CC1 (stereo unspecified)	4	-10	35*	-10	-5	-7%	-1%
SMILES	D2 antagonist	D2 PAM-1	D2 ag-1	D2 PAM-2	D2 ag-2	D3 ag	D2 ag-3
COc1cccc(C2CC(=O)Nc3cc4c(cc32)CCC4)c1 (stereo unspecified)	10	-4	-1	13	-7	23%	10%
O=C(CCC1CCCC1)NNC(=O)c1ccc(F)cc1	-5	3	-1	1	-7	-11%	-1%
CCn1nnc2cc(C(=O)Nc3cc(C)ccc3C)ccc21	/	/	0	2	/	/	/
Cc1cccc(N(Cc2ccccc2)C(=O)C2CCN(C(=O)c3ccccc3C)CC2)c1	-55	-10	0	0	1	-14%	3%
Cc1ccccc1CN1CCN(CC2CC3C=CC2C3)CC1 (stereo unspecified)	19	-29	-1	-24	-3	/	/
CC(=O)c1cccc(OCC(O)CN2CCN(C(=O)c3ccco3)CC2)c1 (stereo unspecified)	/	2	/	/	?	18%	?
O=C(OCCc1cc2ccccc2c(=O)o1)c1cccc(Br)c1	-4	-12	-1	10	-1	-5%	6%
COc1ccc([C@H]2CC(=O)C=C(c3cc(F)ccc3F)C2)cc1OC	-8	7	0	17	2	5%	20%
O=C1C[C@@H]2c3c(cccc3CN1Cc1ccc(F)cc1)C[C@@H](O)[C@H]2O	-4	-7	1	5	-3	-5%	-3%
Cc1nc2ncnn2c(N2CCN(c3cccc(C(F)(F)F)c3)CC2)c1C	/	-6	/	/	2	/	/
O=C(c1ccco1)N1CCN(Cc2nc(-c3cccs3)no2)CC1	-3	15	4	-11	8	6%	13%
C/C(=N\NC(=O)c1ccc(-c2ccccc2)cc1)C1C(=O)c2ccccc2C1=O	84*	1	32*	-14	4	2%	-1%
COC(=O)c1ccc(C(=O)OC)c(NC(=S)N2CCN(c3ccccn3)CC2)c1	15	1	51*	-8	1	6%	2%
COc1ccc(S(=O)(=O)N2CCCC2CNC(=O)C(=O)NC2CCCCCC2)cc1 (stereo unspecified)	20	19	31*	-3	4	8%	?
CCCN(CCO)CCCc1ccccc1	-3	-22	0	6	0	/	/

Bioassay records deposited in PubChem BioAssay by National Center for Advancing Translational Sciences (NCATS).
